# FBW7 act: FBW7 E3 ligase activators, primary screen, biochemical, AlphaScreen, human. normalized activity (activation), % at 26.1 µM. AlphaScreen FBW7–phospho-cyclin E peptide binding, activator screen. hit rate 0.13% among 650,000. F-box/WD repeat-containing protein 7 (Homo sapiens), Q969H0. AID 1259310, 2017; in the data active means normalized activity above about 1.9%;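 further: purified mutant Fbw7 with reduced substrate affinity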
# GPR151 activ: activators of human GPR151, primary screen, cell-based, PathHunter beta-arrestin, luminescence; AID 1508602, 2020; G-protein coupled receptor 151 (Homo sapiens), Q8TDV0; hit rate 1% among 650,000; PathHunter beta-arrestin GPR151 cells; activation, % at 11.2 µM; in the data active means activation above about 4.9%
# Target sequence (Q8TDV0 whole entry, looked up): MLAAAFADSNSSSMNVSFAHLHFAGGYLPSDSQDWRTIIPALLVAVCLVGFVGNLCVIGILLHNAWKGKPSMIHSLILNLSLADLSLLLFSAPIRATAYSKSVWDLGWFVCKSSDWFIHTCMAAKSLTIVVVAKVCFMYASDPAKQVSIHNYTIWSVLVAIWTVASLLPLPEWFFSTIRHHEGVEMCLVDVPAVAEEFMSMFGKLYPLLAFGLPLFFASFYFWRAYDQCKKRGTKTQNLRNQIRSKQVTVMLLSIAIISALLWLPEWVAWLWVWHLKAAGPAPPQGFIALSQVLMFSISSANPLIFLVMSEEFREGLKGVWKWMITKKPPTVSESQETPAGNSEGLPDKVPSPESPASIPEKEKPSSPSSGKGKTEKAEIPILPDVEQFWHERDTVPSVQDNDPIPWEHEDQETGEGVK
# TEAD-YAP inh: TEAD-YAP interaction inhibition, primary screen, TEAD-YAP interaction inhibitor project, luminescence, HEK-TIYL cells; inhibition, % at 9.12 µM; hit rate 1.4% among 640,000; TEAD-Gal4/YAP UAS-luciferase luminescence; AID 1259422, 2018; in the data active means inhibition above about 32%
# MITF primary: MITF inhibitors, primary screen, biochemical, AlphaScreen, human | Microphthalmia-associated transcription factor (Homo sapiens), O75030 | AlphaScreen MITF homodimerization, bead proximity signal | inhibition, % at 2.6 µM | hit rate 0.91% among 650,000 | AID 1259374, 2018; in the data active means inhibition above about 50%
# GPR151 confirm: GPR151 activators, triplicate retest, confirmation, cell-based, PathHunter beta-arrestin, luminescence; shares compounds with GPR151 activ; GPR151 PathHunter beta-arrestin cells, 90 min; % of EA-reagent control over plate median; activation, % at 11.2 µM; 6,700 tested, under 10 active;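 active means mean percent activation across replicates above the confirmation screen cutoff of 4.91%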
# GPR119 counter: GPR119 activators in beta-arrestin cells, counter-screen for GPR151 activator project, cell-based, PathHunter beta-arrestin, luminescence, triplicate; shares compounds with GPR151 activ; hit rate 0.3% among 6,700; activation, % at 11.2 µM; 90 min; 0 = compound-well median, 100 = enzyme-acceptor control; AID 1508611, 2020;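 active means mean percent activation in the counterscreen above 29.09%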;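 further: counterscreen on off-target GPR119 to flag nonselective hits from the GPR151 activator screen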
# Numbers stand for hits; . = inactive; / = no result given. A selection: hits, their analogues and other compounds. The true share with any hit is near 3.4%.
SMILES,FBW7 act,GPR151 activ,TEAD-YAP inh,MITF primary,GPR151 confirm,GPR119 counter
CCCN(CCC)S(=O)(=O)c1ccc(C(=O)Nc2nc3c(OC)cccc3s2)cc1,.,6.6,.,.,.,.
O=C(Cn1cnc2c(nnn2-c2ccc(F)cc2)c1=O)N1CCOCC1,.,.,.,.,/,/
COc1cc(Nc2nc(Nc3ccc(N4CCOCC4)cc3)nc3c2ncn3C(C)C)cc(OC)c1OC,.,.,.,.,/,/
Cc1ccc2c(NC(=O)c3ccc(Cl)cc3)noc2n1,.,7.1,.,.,.,.
O=C(NCc1cccc(C(F)(F)F)c1)c1cccc(Nc2nccc3ccccc23)n1,.,5.5,.,.,.,.
Cc1nc(CN2CCN(S(C)(=O)=O)CC2)cs1,.,.,.,.,/,/
CC(=O)Nc1ccc(NC(=O)C(C)Sc2ccccc2)cc1 (centres undefined),.,11,.,.,.,.
O=C(Nc1ccc(Br)cc1)c1cc(-c2ccco2)on1,.,.,.,.,/,/
O=C1NC(=Nc2ccc(F)cc2)S/C1=C\c1ccco1,.,.,.,.,/,/
CC1CCCC(NS(=O)(=O)c2cc3c(cc2Cl)NC(=O)CO3)C1C (centres undefined),.,7.8,.,.,.,.
Cn1c(=O)c2c(nc(Cl)n2Cc2c(F)cccc2Cl)n(C)c1=O,.,.,.,.,/,/
CS(=O)(=O)N(CC(=O)N1CCCC1)c1ccc2c(c1)OCCO2,.,9.5,.,.,.,.
COc1cccc(OC)c1C(=O)N(Cc1nc(-c2ccc(C)cc2)no1)C(C)C,.,9.7,.,.,.,.
COc1ccc(OC)c(C(C)NC(=O)c2ccccc2Cl)c1 (centres undefined),.,14.9,.,.,.,.
COc1cc([N+](=O)[O-])c(N2CCOCC2)c([N+](=O)[O-])c1OC,.,5.4,.,.,.,.
COc1cc2nc(Oc3ccccc3)nc(Nc3ccc(NC(C)=O)cc3)c2cc1OC,.,7.4,.,.,.,.
CCOc1ccc(NC(=O)CN2C(=O)NC(Cc3ccccc3)(c3ccccc3)C2=O)cc1 (centres undefined),.,.,.,.,/,/
Cc1ccc(Cn2ccnc2SCC(=O)Nc2ccccc2F)cc1,.,8.6,.,.,.,.
CCOc1ccccc1N(CC(=O)N1CCCC1)S(=O)(=O)c1ccc(C)cc1,.,6.0,.,.,.,.
CC(C)CCCN=Cc1c(O)n(-c2ccc(Cl)cc2)c(=O)[nH]c1=O,.,.,.,.,/,/
CC(=O)Nc1cccc(-c2csc(Nc3ccccc3Cl)n2)c1,.,5.0,.,.,.,.
COc1cccc(C(=O)NC2CCN(C(=S)NCCc3ccccc3)CC2)c1,.,.,.,.,/,/
COC(=O)CSC1=C(C#N)C(c2ccccc2)C(C(=O)Nc2ccccc2)=C(C)N1 (centres undefined),.,5.7,.,.,.,.
O=C(CN(CC1CCCO1)C(=O)CCC(=O)Nc1ccccn1)NCC1CCCO1 (centres undefined),.,5.0,.,.,.,.
O=C1CS/C(=N/N=C/c2c3ccccc3cc3ccccc23)N1,.,.,.,.,/,/
SMILES,FBW7 act,GPR151 activ,TEAD-YAP inh,MITF primary,GPR151 confirm,GPR119 counter
Cc1ccc(S(=O)(=O)n2c(SCC(=O)NCCc3ccccc3)nc3ccccc32)cc1,.,5.4,.,.,.,.
COc1ccc(C(=O)CN2Cc3ccccc3C2=N)cc1OC,.,.,.,.,/,/
CCOC(=O)NC1c2ccccc2Oc2ccc(OC)cc21 (centres undefined),.,.,.,.,/,/
COc1ccccc1/C=C/C=C1\N=C(c2cccc(C)c2)OC1=O,.,.,.,.,/,/
CC1=C(C(=O)OCCc2ccccc2)C(c2cccc(Cl)c2)NC(=O)N1 (centres undefined),.,.,.,.,/,/
CC(C)c1nnc(C2CCN(C(=O)Cn3c(=O)oc4ccccc43)CC2)o1,.,9.7,.,.,.,.
CCOC(=O)C1(CCCc2ccccc2)CCN(C(=O)CCc2ccc(=O)[nH]n2)CC1,.,.,.,.,/,/
CC1(C)OC2OC(C(=O)NC(CCC(=O)OCc3ccccc3)C(=O)OCc3ccccc3)C3OC(C)(C)OC3C2O1 (centres undefined),.,.,.,.,/,/
Cc1ccc(C(C)N2CCN(S(=O)(=O)c3ccc4c(c3)OCCO4)CC2)cc1C (centres undefined),.,.,.,.,/,/
COC(=O)c1cccc(CSc2nnc(-c3ccc(OC)cc3)o2)c1,.,.,.,.,/,/
CC(C)N(C)Cc1nnnn1CC(=O)N1CCN(c2ccccc2O)CC1,.,5.0,.,.,.,.
NC(=O)C1CCN(C(=O)CCCCCn2c(=S)[nH]c3ccccc3c2=O)CC1,.,.,.,.,/,/
COc1ccc(/C=C2/SC(=Nc3ccc(O)cc3)NC2=O)c(OC)c1OC,.,.,.,.,/,/
CC(C)(C)C1CCC(OC(=O)CCC(=O)N2CCCCC2)CC1 (centres undefined),.,11,.,.,.,.
COc1ccc2c(c1)COC1(CCN(C(=O)Nc3ccccc3F)CC1)O2,.,7.7,.,.,.,.
CC12CCCCC1N(CC(N)=O)c1ccccc12 (centres undefined),.,.,.,.,/,/
CC1CCCC(C)N1C(=O)Cn1nnc2sc3c(c2c1=O)CCCC3 (centres undefined),.,.,.,.,/,/
O=C(O)C1CSC(c2ccccc2F)N1 (centres undefined),.,5.3,.,.,.,.
Cc1noc(C)c1-c1nc2ncnc(NC3CC3)c2[nH]1,.,5.5,.,.,.,.
CC1CCN(c2ccc(C(=O)N3CCOCC3)cc2[N+](=O)[O-])CC1,.,5.2,.,.,.,.
N#C/C(=C\c1ccc(-c2ccc(F)cc2)o1)C(=O)NCC1CCCO1 (centres undefined),.,5.5,.,.,.,.
COc1ccc(-c2nnc(NC(=O)c3cccc(C)c3)s2)c(OC)c1,.,.,.,.,/,/
COc1ccc(CN2CCCC(O)C2)cc1Br (centres undefined),.,.,.,.,/,/
COc1ccc(N2CC(O)=C(c3nc4ccccc4[nH]3)C2=N)cc1Cl,.,6.0,.,.,.,.
COc1ccc(-c2cc(C(F)(F)F)n3nc(C(=O)Nc4cccc(C)c4Cl)c(Cl)c3n2)cc1OC,.,.,.,.,/,/
O=C(CN1CCCCCC1)N/N=C/c1ccccc1F,.,7.2,.,.,.,.
O=Cc1cccc(-c2ccc(OCCN3CCCCC3)nc2)c1,.,.,.,.,/,/
CC1=CS/C(=C(/C#N)C(=O)NCc2ccccc2)N1c1ccccc1,.,.,.,.,/,/
CCC(C(=O)NCCCN1CCOCC1)n1ncn2c(cc3occc32)c1=O (centres undefined),.,9.9,.,.,.,.

# From PubChem BioAssay
